High-throughput results: PubChem BioAssay, several laboratories
BJeLR viability = kills HRASV12-expressing BJeLR cells; BJeLR (HRASV12) viability, CellTiter-Glo ATP luminescence, 48 h; inhibition, % (test concentration not listed); 300,000 tested, 0.17% active; in the data active means inhibition above about 50%
Mtb UGM inh = blocks M. tuberculosis UGM enzyme; inhibition, % at 10 µM; P9WIQ1; 320,000 tested, 0.06% active; AID 504406; purified UGM, fluorescence polarization probe displacement; in the data active means inhibition above about 10%, passing the limit was not always enough
FadD28 binding = M. tuberculosis FadD28 bisubstrate binding inhibition; FadD28 bisubstrate probe binding, fluorescence polarization; inhibition, % at 12.5 µM; 360,000 tested, 0.22% active; in the data active means inhibition above about 8.5%, passing the limit was not always enough
PrP 5UTR inh = inhibition of PrP 5' UTR reporter expression; cell-based PrP 5' UTR mRNA reporter, plate reader; inhibition, % (no concentration beside the values); 340,000 tested, 0.35% active; AID 488862; in the data active means inhibition above about 52%; further: 0 = median of the neutral control wells
Rv3671c inh = inhibits the M. tuberculosis serine protease Rv3671c. P9WHR9. inhibition, % at 5.96 µM. 320,000 tested, 0.048% active. AID 2606; in the data active means inhibition above about 38%;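 further: extracellular domain of Rv3671c used as enzyme; 0% = enzyme with DMSO and 100% = no enzyme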
Target sequence (P9WHR9 whole entry, looked up, the tested form may be a part): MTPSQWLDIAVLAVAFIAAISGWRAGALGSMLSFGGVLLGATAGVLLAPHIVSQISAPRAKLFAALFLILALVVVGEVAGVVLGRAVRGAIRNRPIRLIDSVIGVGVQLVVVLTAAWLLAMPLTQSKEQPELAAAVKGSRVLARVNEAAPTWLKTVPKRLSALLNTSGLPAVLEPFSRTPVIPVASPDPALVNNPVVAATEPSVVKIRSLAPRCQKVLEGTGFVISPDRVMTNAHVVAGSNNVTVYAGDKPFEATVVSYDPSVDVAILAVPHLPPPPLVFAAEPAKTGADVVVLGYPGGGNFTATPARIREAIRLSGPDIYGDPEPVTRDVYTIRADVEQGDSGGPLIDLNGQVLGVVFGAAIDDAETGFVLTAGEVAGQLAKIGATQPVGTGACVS
RecA intein inh = inhibitors of M. tuberculosis RecA intein splicing. P9WHJ3. cell-free RecA intein splicing, fluorescence. inhibition, % (concentration not given with the values). 290,000 tested, 0.75% active. AID 2221; in the data active means inhibition above about 30%;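 further: 0% = vehicle wells and 100% = reference inhibitor control wells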
PrP UTR cherry = prion 5' UTR mRNA inhibition, cherry-pick retest | shares compounds with PrP 5UTR inh | cell-based prion protein 5' UTR reporter, plate reader | inhibition, % at 2.5 µM | 1,100 tested, 48% active | AID 504592; in the data active means inhibition above about 54%
The depositor's hits bear a star; ? = inconclusive; . = no result shown. Hits are enriched below; roughly 1.3% of the tested compounds scored in any of these assays.

SMILES	BJeLR viability	Mtb UGM inh	FadD28 binding	PrP 5UTR inh	Rv3671c inh	RecA intein inh	PrP UTR cherry
Fc1ccc(-c2nc3ccc(Br)cn3c2Cc2ccsc2)cc1	.	.	-6	.	.	.	.
CCOc1ccccc1Nc1nnc(C)c(=O)[nH]1	8	0	-2	1	-4	1	.
CCOC(=O)C1=C(C)N[C@@]2(O)c3ccccc3C(=O)[C@@]12O	-9	-1	-3	-17	-76	7	.
Cc1cc(C(=O)N2CC=C(c3ccccc3)CC2)c2ccccc2n1	47	2	-2	52*	-12	2	74*
COc1ccc(NC(=S)NCc2cccs2)cc1	-2	5	-3	75*	3	0	-12
CCOC(=O)c1ccc(NC(=O)c2nc[nH]c2C(=O)N[C@@H](C)CO)cc1	.	.	-3	.	.	.	.
O=C(O)c1cc(C(=O)O)cc(-c2ccc(/C=c3/sc4nc5ccccc5n4c3=O)o2)c1	.	.	.	-26	.	.	.
NC(=O)c1cc([N+](=O)[O-])ccc1NCc1ccc(N)cc1	.	0	0	74*	3	.	75*
CN(CC(=O)Nc1ccc(OC(F)(F)F)cc1)C(=O)Cn1c(=O)cnc2ccccc21	.	-1	-1	-9	1	.	.
CCOC(=O)c1c(C)[nH]c(C(=O)N/N=C/c2ccc(Br)cc2)c1C	46	0	-4	55*	-49	2	88*
CCOC(=O)c1sc(NC(=O)C2CC(=O)N(c3ccccc3OC)C2)nc1C (configuration not stated)	.	-2	0	6	-2	.	.
CCOC(=O)C1(CC2CCCCO2)CCN(Cc2ccc(OC)cc2F)CC1 (configuration not stated)	8	-2	-1	80*	5	.	-15
O=C(CN1C(=O)c2ccccc2S1(=O)=O)c1ccc(F)cc1	-12	1	-1	62*	0	-3	49
Cc1cccc(NC(=O)CSc2nc3ccccc3c(=O)n2CC2CCCO2)c1 (configuration not stated)	.	-3	-3	-30	-3	.	.
O=C(Nc1ccccc1)c1cc(C2CCCCN2C(=O)c2cccs2)on1 (configuration not stated)	.	.	-2	.	.	.	.
Cc1ccc(-c2n[nH]c(=S)n2/N=C/c2ccc(C)s2)cc1	-3	-1	-1	66*	-5	0	8
Cc1ccccc1CSc1nnc([C@@H]2CCCN2)o1	0	1	-2	74*	-4	-2	4
O=C(NCCc1ccccc1)c1ccc2c(c1)OCO2	5	-1	-1	58*	4	0	?
O=S1(=O)CC(N2CCCCC2)C(N2CCCCC2)C1 (configuration not stated)	4	-2	1	69*	2	-2	-6
Cc1ccccc1C(=O)NNC(=O)C12CC3CC(CC(C3)C1)C2	-10	-2	-1	88*	-11	.	-16
O=C(O)c1ccc(C=NN=Cc2ccco2)cc1	.	.	-2	62*	.	.	0
COc1ccc(OCc2cccc(C(=O)O)c2)cc1	42	-1	0	93*	1	-1	94*
CCN1/C(=C\C=C\C2=[N+](CC)c3ccccc3C2(C)C)C(C)(C)c2ccccc21	88*	5	-14	63*	-368	23	67*
O=C(NC1CC1)c1ccc(-c2nc3ccccc3s2)s1	7	0	-1	66*	-2	-5	?
COC(=O)c1ccc(-c2noc(CN(C)CCC3CCCCO3)n2)cc1 (configuration not stated)	1	-2	-3	-23	7	0	.
CCCCN(C(=O)c1ccc(Cl)cc1)C1CC2CCC(C1)N2C (configuration not stated)	-5	1	0	72*	1	-6	-14
COc1cccc(C2C(C#N)=C(N)Oc3c2oc(CO)cc3=O)c1 (configuration not stated)	-1	-2	1	-7	0	-2	.
COc1cc([C@@H]2c3cc4c(cc3[C@@H](O[C@@H]3O[C@@H]5CO[C@@H](C)O[C@H]5[C@H](O)[C@H]3O)[C@H]3COC(=O)[C@H]23)OCO4)cc(OC)c1O	11	-2	-1	-3	6	3	.
